Results filed as inconclusive are left out. Calls of active or inactive are those of the source. Rule for the calls: active = hit-call score of the fitted dose curve at least 0.9, where 1 is the maximum; inconclusive = response in the unintended direction; inactive = score below 0.9.

human Matrix Metalloproteinase-3 (MMP3), MMP3 (gene 4314), sequence (P08254 whole entry, looked up): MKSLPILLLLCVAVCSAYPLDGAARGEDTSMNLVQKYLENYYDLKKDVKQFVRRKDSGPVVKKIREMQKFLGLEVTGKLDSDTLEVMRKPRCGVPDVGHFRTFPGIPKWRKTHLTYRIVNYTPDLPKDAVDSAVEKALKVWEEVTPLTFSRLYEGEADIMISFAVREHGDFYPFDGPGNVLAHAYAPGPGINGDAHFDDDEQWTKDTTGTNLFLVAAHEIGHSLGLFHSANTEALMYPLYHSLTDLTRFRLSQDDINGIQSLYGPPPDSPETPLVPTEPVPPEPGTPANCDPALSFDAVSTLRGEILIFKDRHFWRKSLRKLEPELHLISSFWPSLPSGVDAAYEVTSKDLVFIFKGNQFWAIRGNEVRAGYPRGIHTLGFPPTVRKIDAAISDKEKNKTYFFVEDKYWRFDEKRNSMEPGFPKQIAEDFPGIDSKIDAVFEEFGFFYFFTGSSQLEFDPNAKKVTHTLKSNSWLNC
human Matrix Metalloproteinase-2 (MMP2), MMP2 (gene 4313), sequence (P08253 whole entry, looked up): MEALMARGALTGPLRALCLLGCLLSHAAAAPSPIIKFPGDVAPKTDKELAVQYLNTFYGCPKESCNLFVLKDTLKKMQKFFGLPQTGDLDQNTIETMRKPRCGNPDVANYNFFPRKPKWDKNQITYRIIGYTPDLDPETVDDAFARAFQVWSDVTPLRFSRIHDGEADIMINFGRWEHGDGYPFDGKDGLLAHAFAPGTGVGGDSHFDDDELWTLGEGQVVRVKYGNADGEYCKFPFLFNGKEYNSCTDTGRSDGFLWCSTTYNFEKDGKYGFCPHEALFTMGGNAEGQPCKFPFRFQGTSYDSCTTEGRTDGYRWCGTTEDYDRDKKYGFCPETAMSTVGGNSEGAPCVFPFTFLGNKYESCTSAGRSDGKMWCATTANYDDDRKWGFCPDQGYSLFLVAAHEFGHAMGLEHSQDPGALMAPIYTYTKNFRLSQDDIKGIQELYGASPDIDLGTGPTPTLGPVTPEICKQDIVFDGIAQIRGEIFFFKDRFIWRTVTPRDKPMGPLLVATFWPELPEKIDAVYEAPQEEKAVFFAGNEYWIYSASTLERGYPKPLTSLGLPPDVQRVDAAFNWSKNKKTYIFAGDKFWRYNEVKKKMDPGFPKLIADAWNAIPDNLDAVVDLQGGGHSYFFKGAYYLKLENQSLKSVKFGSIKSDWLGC

The first assay has as its target human Matrix Metalloproteinase-2 (MMP2), MMP2 (gene 4313) (UniProt P08253). Kind of assay: NVS_ENZ_hMMP2: NovaScreen (NVS) Enzymatic Assay for human Matrix Metalloproteinase-2 (MMP2) (AID 2283184). An outline of the steps:
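Compounds first screened in duplicate at a single 25 uM, with actives followed up in concentration series. Recombinant human MMP2 cleaves a fluorogenic substrate; fluorescence taken at 1 h, inhibition fitted relative to DMSO.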
Consider `Cc1ccc2ncccc2c1`, for which the result was inactive.

For `CCCc1cc(=O)[nH]c(=S)[nH]1`, the call was inactive.

For the compound `C[Si]1(C)O[Si](C)(C)O[Si](C)(C)O[Si](C)(C)O1`, the call was inactive.

As for `COCCOC[C@H](CC1(C(=O)NC2CCC(C(=O)O)CC2)CCCC1)C(=O)Oc1ccc2c(c1)CCC2` (stereo partly specified), the AC50 was 19.8 µM (active).

Turning to `Cc1nc(C)nc(N2C[C@@H](C)N(c3ccnc([C@@H](C)O)n3)[C@@H](C)C2)n1`, the AC50 is 7.26 µM (active).

`Cc1nc(-c2ccc3c(c2)CCN(CCC2CCC(NC(=O)/C=C/c4ccc(F)cc4)CC2)CC3)no1` (stereo unspecified): the AC50 is 13.7 µM (active).

The next assay addresses human Matrix Metalloproteinase-3 (MMP3), MMP3 (gene 4314) (UniProt P08254). Kind of assay: NVS_ENZ_hMMP3: NovaScreen (NVS) Enzymatic Assay for human Matrix Metalloproteinase-3 (MMP3) (AID 2283185). The method, boiled down: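 Fluorescent substrate turnover by recombinant MMP3 read after 1 h, signal loss scored against DMSO. Compounds first run in duplicate at 25 uM single dose, then actives confirmed by concentration series.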
As to `CN[C@H]1CC[C@@H](c2ccc(Cl)c(Cl)c2)c2ccc(S(N)(=O)=O)cc21`, the compound was classed as inactive.

For `CNC(=O)[C@H]1O[C@@H](n2cnc3c(NCc4cc(Cl)ccc4OCc4cc(C)no4)ncnc32)[C@H](O)[C@@H]1N`, the call was inactive.

Take `COc1cc(S(=O)(=O)O)c(C)cc1N=Nc1c(O)ccc2cc(S(=O)(=O)O)ccc12`: the AC50 is 19.2 µM (active).

For `C[Si]1(C)O[Si](C)(C)O[Si](C)(C)O[Si](C)(C)O1`, the compound was classed as inactive.

Take `COc1cc(C=O)ccc1O`: the AC50 was 3.71 µM (active).

For the compound `CN1CCN(Cc2cc(-c3ccc4[nH]c(=O)oc4c3)co2)[C@@H](c2ccc(F)cc2)C1`, the outcome was inactive.

As to `Nc1ccc2c(c1)C(=O)c1ccccc1C2=O`, the AC50 is 31.6 µM (active).

With `NCC1(Cc2noc(=O)[nH]2)CCCCC1`, the call was inactive.

For the compound `Cc1nc(-c2ccc3c(c2)CCN(CCC2CCC(NC(=O)/C=C/c4ccc(F)cc4)CC2)CC3)no1` (stereo unspecified), the AC50 was 16.6 µM (active).

For `CCCCc1ccc2c(n1)[C@@H](c1ccc(OC)cc1C[C@H](C)C(=O)O)[C@H](C(=O)O)[C@H]2c1ccc2c(c1)OCO2`, the concentration at half-maximal activity (AC50) was 38.6 µM (active).

A word on the AC50: it is the concentration at which the activity in the assay is half-maximal.

For the origin of these results see PubChem BioAssay (EPA / NIEHS).
